# Bioassay records from PubChem.
# A selection: hits, their analogues and other compounds. The true share with any hit is near 2%.
# Shn3 3UTR inh – Schnurri-3 reporter inhibition in Clone20 osteoblasts; Clone20 osteoblast Shn3 3'UTR firefly luciferase, 24 h; hit rate 0.52% among 360,000; AID 588674; inhibition, % at 12.5 µM;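 active = mean inhibition of at least 75% with every replicate also reaching 75%; inconclusive = mean inhibition at least 75% but some replicate below; inactive = mean inhibition below 75%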;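 note: 0% = median of neutral control wells and 100% = pilot-screen positive control compound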
# Calb FLC – C. albicans growth modulation with fluconazole; C. albicans CaCi-2 (fluconazole-resistant clinical isolate) + fluconazole, Alamar Blue growth, 48 h; growth inhibition, % (concentration not given with the values); hit rate 0.57% among 300,000;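 active = growth inhibition above about 58% in most replicates, limit read from the data, passing the limit was not always enough; inconclusive = exactly half the replicates above a set limit; inactive = most replicates below a set limit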;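 note: all wells also contain fluconazole at 8 µg/ml as a sub-toxic cotreatment; 0% = median of DMSO wells and 100% = median of geldanamycin control wells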
# Jurkat NFkB inh – inhibitors of the PMA/ionomycin-induced NF-kB reporter in Jurkat cells; AID 435003; hit rate 0.53% among 330,000; PMA/ionomycin-induced NF-kB luciferase reporter, luminescence; inhibition, % at 4 µM; in the data active = inhibition above about 50%
# 697 NFkB inh – lowers PMA/ionomycin-induced NF-kB signal in 697 B cells. 697 B-cell NF-kB luciferase reporter, 16 h. inhibition, % at 4 µM. hit rate 0.33% among 330,000. AID 435022; in the data active = inhibition above about 35%
# Beta cell apopt – beta cell apoptosis inhibition; hit rate 0.8% among 300,000; INS-1E cytokine-induced death, ATP luminescence, 48 h; percent of positive-control rescue, neutral wells zero; protection from apoptosis, % (no concentration beside the values);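 active = Every replicate reaches about 75%, or at least half do and their mean reaches it too, limit read from the data; inconclusive = At least half of replicates reach the limit but their mean does not; inactive = Under half of replicates reach the limit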;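 note: 0% = cytokine-treated negative control wells and 100% = positive control rescue; higher means more ATP so stronger rescue from cytokine killing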
# Active calls of the source: *; ? = inconclusive; nt = no result shown.
SMILES,Shn3 3UTR inh,Calb FLC,Jurkat NFkB inh,697 NFkB inh,Beta cell apopt
COc1ccc(N(Cc2ccccc2)S(=O)(=O)c2cc(C(=O)O)ccc2Cl)cc1,2,-1,-8,-13,-5
O=[N+]([O-])c1ccc(N2CCN(Cc3ccc([N+](=O)[O-])o3)CC2)cc1,-4,133*,3,11,-1
Cc1ccc(OCCCC(=O)Nc2nc3ccccc3[nH]2)cc1,-88,110*,-2,5,4
CC[C@@H](C(=O)[C@@H](C)[C@@H](O)[C@H](C)[C@@H]1O[C@@H]([C@@H](CC)C(=O)O)CC[C@@H]1C)[C@H]1O[C@]2(C=C[C@@H](O)[C@]3(CC[C@@](C)([C@H]4CC[C@](O)(CC)[C@H](C)O4)O3)O2)[C@H](C)C[C@@H]1C,82,nt,nt,nt,nt
CCOC(=O)c1c(NC(=O)C2Cc3ccccc3C(=O)O2)sc2c1CCCC2 (configuration not stated),23,104*,-3,3,3
Cc1cc(C(=O)N2CCC2(C)C(=O)O)c(C)o1 (configuration not stated),-16,nt,nt,nt,nt
Cc1nnsc1C(=O)NC1CCCc2c1cnn2-c1ccc(C(C)(C)C)cc1 (configuration not stated),83,2,46,13,75*
COc1ccc(NC(=O)CCCNC(=O)c2ccc(Cl)cc2)cc1OC,6,nt,3,7,1
O=C1/C(=C\c2cccnc2)SC(=S)N1C1CCS(=O)(=O)C1 (configuration not stated),-11,91*,2,-9,-70
COc1ccc(CN(CCN)C2CC(C)N(C)CC2C)cc1 (configuration not stated),-15,-6,-11,10,-1
N#Cc1c(Nc2ccccc2)sc(C(=O)c2ccc(F)cc2)c1N,22,10,1,15,91*
Cc1ccc(NC2=C/C(=N/S(=O)(=O)c3cccs3)c3ccccc3C2=O)cc1C,-5,0,nt,nt,80*
COc1cccc(-c2nc(NC3CCCC3)c3ccccc3n2)c1O,86*,24,-8,-11,13
O=Nc1c2cc(-c3ccccc3)[nH]nc-2c2ccccc12,6,31,nt,nt,nt
Oc1ccc(-c2nccc(-c3ccc(F)cc3)n2)cc1,-132,-24,-64,-47,-1
O=C(Nc1cccc(Cl)c1)Nc1nccs1,-13,80*,-28,-45,-5
COc1ccc(OCC2CCNCC2)cc1,-7,-12,-5,-8,-2
Cc1cc2nc(-c3ccc(SCC(=O)NC(C)C)nc3)[nH]c2cc1C,nt,-4,-70,-44,7
Cc1ccc(N=Nc2ccc(O)c3ncccc23)cc1,91*,?,nt,nt,102*
CCOC(=O)c1ccccc1NC(=O)c1cccc([N+](=O)[O-])c1,11,108*,14,-2,3
Cc1ccc(-c2nc3ccccc3c(=O)n2O)cc1,-2,5,-2,-9,-1
CCOc1ccc(NC(=O)c2cccc(-n3cccc3)c2)cc1S(=O)(=O)N1CCOCC1,7,nt,-14,-30,3
COc1ccc(CCNC(=O)CSc2nnc(CNC(=O)c3cc(OC)c(OC)c(OC)c3)o2)cc1OC,5,-5,8,-3,-2
COc1cc(NCc2ccccc2O)c2ncccc2c1,1,26,10,-5,nt
O=C(CS(=O)CC(=O)NC12CC3CC(CC(C3)C1)C2)Nc1ccc(F)cc1 (configuration not stated),14,-2,9,-5,4
SMILES,Shn3 3UTR inh,Calb FLC,Jurkat NFkB inh,697 NFkB inh,Beta cell apopt
O=C(Nc1cccc(NC(=O)c2ccccc2Cl)c1)c1ccc([N+](=O)[O-])o1,45,80*,7,10,96*
CCC1CCCCN1C(=O)COC(=O)c1cncc(Br)c1 (configuration not stated),-18,nt,nt,nt,nt
CCOC(=O)c1cc2c(=O)n3ccccc3nc2n(CCOC)c1=NC(=O)C(C)(C)C,-2,-3,7,0,-4
CC(C)c1ccc(NC(=O)Nc2nc(C(N)C3CCCCC3)cs2)cc1 (configuration not stated),97*,nt,nt,nt,nt
CCn1c(SCC(=O)c2c(N)n(C3CC3)c(=O)[nH]c2=O)nc2cc(S(N)(=O)=O)ccc21,2,nt,14,21,2
Cc1cnc(NC(=O)CN2CCN(c3ccccn3)CC2)s1,-33,5,4,24,79*
Cc1cccc(C(=O)NC2CCN(S(=O)(=O)c3ccccc3)CC2)c1,12,7,7,23,-9
Cn1cnc([N+](=O)[O-])c1S(=O)(=O)Oc1ccccc1,95*,nt,nt,nt,nt
COc1ccc(/C=N/n2c(C)nc3ccccc3c2=O)cc1,-52,3,-18,-19,-5
COc1ccc(C(=O)Oc2c(CN3CCOCC3)cc(Cl)c3cccnc23)cc1,19,88*,3,13,54
COc1cc(/C=N\NC(=O)CNC(=O)C2COc3ccccc3O2)ccc1O (configuration not stated),-45,-10,4,-24,3
CCCCN1C(=O)C(CC(=O)NCc2cccc3ccccc23)CC(C(=O)N(C)C)=C1C (configuration not stated),-12,nt,nt,nt,nt
Cc1nc(NC(=O)C2CC2)sc1C(=O)Nc1ccccc1,-12,13,1,0,3
Cc1cccc(NC(=S)NNC(=O)c2csc(C(C)C)c2)c1,-66,92*,-83,-68,-1
CC(C)=CCc1c2c(c(O)c3c(=O)c4c(oc13)-c1cc(O)c(O)cc1OC4C=C(C)C)C=CC(C)(C)O2 (configuration not stated),nt,89*,-11,-11,71
CC(=NNC(=S)N1CCN(c2ccccn2)CC1)c1nccs1,85*,nt,nt,nt,nt
CCCc1cc(=O)[nH]c(SCC(=O)Nc2ccc(Br)cc2Br)n1,1,60*,17,-7,-4
O=C(/C=C/c1ccncc1)c1ccc2c(c1)OCCO2,5,67*,3,3,23
Cc1cc(O)c(C(=O)/C=C/c2ccc(Cl)cc2)c(=O)o1,-9,-3,-37,-17,-1
O=C(CNC(=O)c1ccc(-c2ccccc2)cc1)OCc1ccc(Br)cc1,-67,4,nt,nt,nt
Oc1c(CN2CCCCC2)cc(COCc2ccccc2)c2cccnc12,92*,0,8,-33,39
O=C(O)c1ccc(-c2nc(-c3ccc(Cl)cc3)cs2)cc1,-104,91*,nt,nt,nt
